Results taken from the supplement of paper PMC11732987, “Enantioselective OTUD7B fragment discovery through chemoproteomics screening and high-throughput optimisation” (Communications Chemistry, 2025).

Key:
Test in all cases: log2 ratio of Biotin-Ahx-Ub-VS probe labelling (fragment/DMSO); higher = less target engagement (more negative = stronger competition), active = hit call of the paper (q ≤ 0.05, log2 ratio ≤ -1)
Conditions in all cases: compound concentration: 200 uM; treatment time: 3 h
OTUD6B = biological target: T1, OTUD6B (UniProt Q8N6M0)
T1 sequence (whole entry): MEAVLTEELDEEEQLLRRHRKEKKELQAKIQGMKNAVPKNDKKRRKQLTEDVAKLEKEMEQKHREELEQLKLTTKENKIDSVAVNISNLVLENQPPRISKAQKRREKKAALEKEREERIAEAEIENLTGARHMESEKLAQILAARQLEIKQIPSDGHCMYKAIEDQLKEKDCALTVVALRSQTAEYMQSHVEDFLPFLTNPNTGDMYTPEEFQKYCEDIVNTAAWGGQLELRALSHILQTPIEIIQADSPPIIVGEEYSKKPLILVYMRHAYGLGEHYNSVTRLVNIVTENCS
In short: (§1)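 Labelled DUBs were enriched with NeutrAvidin, digested with LysC and trypsin, and run by diaPASEF LC-MS/MS. The labelling used Biotin-Ahx-Ub-VS at 0.5 µM final for 1 h on HEK293T lysate (495 µg per sample) previously treated in triplicate with fragment at 200 µM or vehicle for 3 h. Values are average log2 fragment/vehicle ratios by unpaired t-test on global-median-normalised Spectronaut quantities of proteins with ≥2 unique peptides.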

OTUD7B = biological target: T2, OTUD7B (UniProt Q6GQQ9)
T2 sequence (whole entry): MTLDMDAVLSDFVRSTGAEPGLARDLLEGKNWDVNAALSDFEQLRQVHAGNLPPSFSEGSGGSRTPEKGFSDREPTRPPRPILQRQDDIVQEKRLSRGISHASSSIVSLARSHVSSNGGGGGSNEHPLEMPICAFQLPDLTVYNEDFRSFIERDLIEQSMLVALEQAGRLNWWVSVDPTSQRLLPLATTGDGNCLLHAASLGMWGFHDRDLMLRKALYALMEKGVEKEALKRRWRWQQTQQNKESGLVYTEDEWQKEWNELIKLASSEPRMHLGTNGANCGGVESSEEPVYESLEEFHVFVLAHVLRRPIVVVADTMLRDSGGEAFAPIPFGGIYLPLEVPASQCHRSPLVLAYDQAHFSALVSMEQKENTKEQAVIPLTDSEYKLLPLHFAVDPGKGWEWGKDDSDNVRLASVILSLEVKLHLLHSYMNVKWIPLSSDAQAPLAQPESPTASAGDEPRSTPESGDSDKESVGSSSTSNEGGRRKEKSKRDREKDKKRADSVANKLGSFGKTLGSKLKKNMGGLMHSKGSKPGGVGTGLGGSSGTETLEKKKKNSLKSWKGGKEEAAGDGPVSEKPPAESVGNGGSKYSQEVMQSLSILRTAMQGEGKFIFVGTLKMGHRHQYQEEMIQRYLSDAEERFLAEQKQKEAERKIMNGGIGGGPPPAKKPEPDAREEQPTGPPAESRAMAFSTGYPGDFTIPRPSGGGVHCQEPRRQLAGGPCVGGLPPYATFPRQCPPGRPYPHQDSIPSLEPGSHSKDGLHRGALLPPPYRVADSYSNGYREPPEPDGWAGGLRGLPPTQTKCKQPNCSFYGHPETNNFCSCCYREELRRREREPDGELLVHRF
In short: as §1

PRPF8 = PRPF8 (UniProt Q6P2Q9)
In short: as §1

PSMD7 = biological target: T3, PSMD7 (UniProt P51665)
T3 sequence (whole entry): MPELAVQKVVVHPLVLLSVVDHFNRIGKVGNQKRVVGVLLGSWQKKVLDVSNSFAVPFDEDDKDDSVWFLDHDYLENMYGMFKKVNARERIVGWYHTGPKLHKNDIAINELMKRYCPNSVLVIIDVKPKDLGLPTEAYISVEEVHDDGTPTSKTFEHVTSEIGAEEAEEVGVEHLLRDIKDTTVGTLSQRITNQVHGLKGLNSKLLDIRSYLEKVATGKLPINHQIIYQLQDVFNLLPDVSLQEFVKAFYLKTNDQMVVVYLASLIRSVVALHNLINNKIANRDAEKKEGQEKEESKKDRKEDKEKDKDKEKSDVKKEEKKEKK
In short: as §1

UCHL1 = UCHL1 (UniProt P09936)
In short: as §1

UCHL3 = biological target: T4, UCHL3 (UniProt P15374)
T4 sequence (whole entry): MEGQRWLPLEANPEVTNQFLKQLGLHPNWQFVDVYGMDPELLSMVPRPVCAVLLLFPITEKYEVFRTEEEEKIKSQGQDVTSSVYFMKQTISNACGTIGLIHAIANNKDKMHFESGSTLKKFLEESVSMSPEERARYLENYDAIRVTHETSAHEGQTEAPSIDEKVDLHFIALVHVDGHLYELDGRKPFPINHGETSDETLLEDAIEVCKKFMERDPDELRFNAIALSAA
In short: as §1

UCHL5 = biological target: T5, UCHL5 (UniProt Q9Y5K5)
T5 sequence (whole entry): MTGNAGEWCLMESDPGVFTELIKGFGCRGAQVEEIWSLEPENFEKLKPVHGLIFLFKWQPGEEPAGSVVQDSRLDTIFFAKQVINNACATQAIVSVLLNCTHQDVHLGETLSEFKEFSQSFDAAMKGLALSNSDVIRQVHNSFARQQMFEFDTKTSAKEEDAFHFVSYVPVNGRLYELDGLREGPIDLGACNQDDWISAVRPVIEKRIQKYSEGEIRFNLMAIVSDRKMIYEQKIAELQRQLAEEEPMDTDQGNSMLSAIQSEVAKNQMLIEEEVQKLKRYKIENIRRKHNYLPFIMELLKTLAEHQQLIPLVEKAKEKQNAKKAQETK
In short: as §1

USP10 = USP10 (UniProt Q14694)
In short: as §1

USP15 = biological target: T6, USP15 (UniProt Q9Y4E8)
T6 sequence (whole entry): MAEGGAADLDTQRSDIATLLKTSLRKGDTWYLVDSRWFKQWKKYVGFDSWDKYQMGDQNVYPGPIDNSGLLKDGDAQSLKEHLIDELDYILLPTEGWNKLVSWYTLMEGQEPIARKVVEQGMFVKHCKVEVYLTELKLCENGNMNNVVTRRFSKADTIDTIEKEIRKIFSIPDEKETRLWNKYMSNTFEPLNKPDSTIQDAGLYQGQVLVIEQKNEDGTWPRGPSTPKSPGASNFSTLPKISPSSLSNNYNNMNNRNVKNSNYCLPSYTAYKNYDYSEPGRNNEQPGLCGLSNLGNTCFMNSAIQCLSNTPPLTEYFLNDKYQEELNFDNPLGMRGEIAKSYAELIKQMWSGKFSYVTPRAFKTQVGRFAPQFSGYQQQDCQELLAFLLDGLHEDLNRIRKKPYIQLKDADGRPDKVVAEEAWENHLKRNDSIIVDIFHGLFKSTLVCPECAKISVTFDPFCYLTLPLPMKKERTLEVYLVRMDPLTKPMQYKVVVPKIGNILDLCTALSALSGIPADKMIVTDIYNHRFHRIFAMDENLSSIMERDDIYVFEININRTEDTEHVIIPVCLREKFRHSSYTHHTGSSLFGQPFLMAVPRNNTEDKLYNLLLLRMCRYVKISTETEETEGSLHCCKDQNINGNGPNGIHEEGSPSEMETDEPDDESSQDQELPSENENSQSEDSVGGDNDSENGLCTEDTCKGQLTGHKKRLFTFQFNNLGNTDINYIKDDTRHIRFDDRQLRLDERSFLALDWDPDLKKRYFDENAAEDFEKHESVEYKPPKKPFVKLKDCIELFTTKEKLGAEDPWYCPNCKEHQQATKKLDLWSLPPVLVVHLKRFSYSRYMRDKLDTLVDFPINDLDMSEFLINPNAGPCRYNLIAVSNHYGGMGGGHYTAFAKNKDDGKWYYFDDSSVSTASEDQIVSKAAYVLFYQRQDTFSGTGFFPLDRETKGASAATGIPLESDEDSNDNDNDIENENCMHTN
In short: as §1

Measured: log2 ratio of Biotin-Ahx-Ub-VS probe labelling

Chain of USP10 (Q14694 whole entry): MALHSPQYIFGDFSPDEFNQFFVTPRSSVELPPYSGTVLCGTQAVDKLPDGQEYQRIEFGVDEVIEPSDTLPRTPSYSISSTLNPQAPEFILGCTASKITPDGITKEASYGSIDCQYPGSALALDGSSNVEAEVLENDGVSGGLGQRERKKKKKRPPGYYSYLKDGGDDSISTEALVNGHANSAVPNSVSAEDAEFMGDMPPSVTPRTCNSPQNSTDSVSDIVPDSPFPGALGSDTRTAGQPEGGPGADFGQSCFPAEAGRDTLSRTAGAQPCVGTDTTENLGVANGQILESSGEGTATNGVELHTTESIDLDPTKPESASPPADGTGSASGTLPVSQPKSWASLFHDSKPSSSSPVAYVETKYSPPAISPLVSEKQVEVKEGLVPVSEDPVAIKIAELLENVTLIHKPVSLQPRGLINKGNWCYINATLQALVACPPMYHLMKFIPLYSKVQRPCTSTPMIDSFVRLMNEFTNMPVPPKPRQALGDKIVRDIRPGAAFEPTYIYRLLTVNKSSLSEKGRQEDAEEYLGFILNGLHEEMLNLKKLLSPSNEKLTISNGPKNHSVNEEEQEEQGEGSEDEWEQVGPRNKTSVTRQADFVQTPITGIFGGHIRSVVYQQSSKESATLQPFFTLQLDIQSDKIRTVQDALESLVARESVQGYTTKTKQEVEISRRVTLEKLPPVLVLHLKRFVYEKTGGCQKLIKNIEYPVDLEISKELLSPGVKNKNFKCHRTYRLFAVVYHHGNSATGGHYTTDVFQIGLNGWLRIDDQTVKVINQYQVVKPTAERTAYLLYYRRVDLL
Chain of UCHL1 (P09936 whole entry, looked up): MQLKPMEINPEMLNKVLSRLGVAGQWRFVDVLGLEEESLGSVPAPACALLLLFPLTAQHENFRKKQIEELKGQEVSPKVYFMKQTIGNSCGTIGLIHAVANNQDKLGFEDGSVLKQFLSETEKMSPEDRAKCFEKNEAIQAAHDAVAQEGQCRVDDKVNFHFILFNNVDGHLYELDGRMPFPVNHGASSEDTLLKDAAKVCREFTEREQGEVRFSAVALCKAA

Cc1ccn2cc(CNC(=O)CCl)nc2c1.Cl
inactive: OTUD6B -0.283 | OTUD7B -0.682 | PRPF8 0.0356 | PSMD7 -0.104 | UCHL1 -0.67 | UCHL3 -0.0928 | UCHL5 -0.311 | USP10 0.0849 | USP15 -0.244
